Data from PubChem BioAssay (NCATS).
Unmarked numbers belong to inactive results. Results filed as inconclusive are left out. Calls of active or inactive are those of the source. Unless noted, calls follow the shape of the dose curve; as a rule, active = well fitted curve in either direction with a large enough effect (not every such curve was filed as active); inconclusive = small, poorly fitted or top-dose-only effect, or another doubt; inactive = flat fitted curve, though single readings scatter.

How the values were obtained:
[1] = AP1 Signaling Pathway (AID 357); conditions: ME-180 AP-1-bla reporter, EGF-induced, beta-lactamase ratio, 5 h; at 17.2 µM (top of the series) unless noted;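 also: ME-180 reporter cells stimulated with EGF at its EC50 level; % is scaled to controls: 0 for no effect and ±100 for the full control effect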
How it was run: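 Read-out was the 460nm/530nm emission ratio (excitation 405nm) after CCF4 loading for 2.5 hours at room temperature. Cells carried an AP-1-driven beta-lactamase reporter, were stimulated with EC50 EGF plus compound for 5 hours, and AC50 values came from titrations.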

[2] = NFAT Signaling Pathway (AID 444); conditions: Jurkat NFAT-bla M1, carbachol, beta-lactamase ratio, 5 h; at 17.2 µM (top of the series) unless noted;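 also: carbachol stimulus at about its EC50 of 1 µM final; % is scaled to controls: 0 for no effect and ±100 for the full control effect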
How it was run: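 Read-out: CCF4 FRET ratio (460 nm/530 nm) after 1 h RT dye loading, used for %activity and AC50 from titration series. Cells: Jurkat NFAT-β-lactamase/M1 line, treated with compound plus 1 uM carbachol for 5 h, 37 °C.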

[3] = Stat Signaling Pathway (AID 446); conditions: ME-180 SIE beta-lactamase reporter, IL-6 stimulated, 5 h; at 17.2 µM (top of the series) unless noted;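 also: ME-180 cervical cancer cells given 40 pM IL-6 alongside compound; SIE-controlled beta-lactamase reporter measured as 460/530 nm FRET emission ratio; % is scaled to controls: 0 for no effect and ±100 for the full control effect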
How it was run: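 Reporter line: ME-180 cervical carcinoma, SIE-beta-lactamase. Treatment: compound with 40 pM IL-6, 5 hrs, 37 C, in low-serum OPTI-MEM with 10 mM HEPES pH 7.3. Detection: 460/530 nm fluorescence.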

[4] = molecular target: Glucocorticoid receptor (Homo sapiens) (UniProt P04150); assay: GR-GFP Redistribution (AID 450;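 active = compounds whose dose series gives a full or clear partial fitted curve of increased nuclear translocation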; also: potency is read from the fitted curve at half-maximal effect); conditions: U2OS GR-GFP nuclear translocation, laser cytometry, 2 h; series mostly up to 20.6 µM
[5] = qHTS Assay for Identification of Small Molecule Agonists for Hypoxia Response Element Signaling Pathway (AID 914; active = well fitted activation curve with a large enough effect in the signal ratio, with a control signal flat, not every such curve was filed as active; the % refers to the signal ratio; also: potency is read from the fitted curve at half-maximal effect; as to activation: % of control where 0% means no effect); conditions: ME-180 (cervical carcinoma) HRE-bla reporter, beta-lactamase ratio, CoCl2, 17 h; activation: hits give high values
How it was run: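 qHTS titration; ME-180 HRE-bla cells; EC50 CoCl2 co-treatment, 17 h at 37 degrees Celsius; CCF4 dye, ex 405nm, em 460nm and 530nm; %Activity from ratio; AC50.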

Sequence of Glucocorticoid receptor (Homo sapiens) (P04150 whole entry, looked up): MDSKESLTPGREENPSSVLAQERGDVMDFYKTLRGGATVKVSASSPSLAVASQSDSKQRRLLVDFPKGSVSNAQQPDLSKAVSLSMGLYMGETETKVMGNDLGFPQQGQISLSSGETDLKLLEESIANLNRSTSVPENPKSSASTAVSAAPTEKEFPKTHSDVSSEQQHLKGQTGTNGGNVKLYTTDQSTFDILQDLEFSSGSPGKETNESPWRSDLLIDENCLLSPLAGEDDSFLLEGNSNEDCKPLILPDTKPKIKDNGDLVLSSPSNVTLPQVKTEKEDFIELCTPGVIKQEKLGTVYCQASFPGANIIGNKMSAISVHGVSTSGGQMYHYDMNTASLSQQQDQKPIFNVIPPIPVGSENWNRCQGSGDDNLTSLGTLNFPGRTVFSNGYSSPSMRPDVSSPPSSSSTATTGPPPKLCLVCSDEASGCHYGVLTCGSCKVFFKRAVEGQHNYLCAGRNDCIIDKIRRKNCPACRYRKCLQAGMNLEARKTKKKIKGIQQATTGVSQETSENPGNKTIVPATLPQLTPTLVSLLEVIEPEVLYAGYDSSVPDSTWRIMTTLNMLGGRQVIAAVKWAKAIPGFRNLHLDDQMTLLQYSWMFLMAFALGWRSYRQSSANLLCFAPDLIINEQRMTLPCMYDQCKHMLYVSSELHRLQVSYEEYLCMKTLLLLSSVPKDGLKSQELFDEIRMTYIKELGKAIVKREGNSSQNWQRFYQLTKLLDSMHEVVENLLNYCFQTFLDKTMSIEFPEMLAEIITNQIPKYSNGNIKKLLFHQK

| SMILES | activity change, negative = inhibition [1] | activity change, negative = inhibition [2] | activity, negative = inhibition [3] | Potency [4] | activation [5] | Potency [5] |
| --- | --- | --- | --- | --- | --- | --- |
| Fc1ccc(-c2cnc[nH]2)cc1 | 3.07% | -3.45% | -3.45% | > 20.6 µM | 14% | – |
| Cc1ccc(OCc2nnc(NC(=O)c3ccco3)s2)c(C)c1 | -4.34% | 11.7% | -14.8% | > 20.6 µM | -11.9% | – |
| Cc1cc(CC(=O)O)c(C)cc1CC(=O)O | 11.9% | 2.75% | 2.12% | > 20.6 µM | 5.91% | – |
| CCOC(=O)C1(C(=O)OCC)C(c2ccccc2)CC(O)N1C(C)=O (stereo not given) | 5.72% | 2.25% | -1.29% | > 20.6 µM | 15.4% | – |
| CC(=O)CCn1c(=O)n(CCC(C)=O)c(=O)n(CCC(C)=O)c1=O | 5.12% | 6.61% | -1.84% | > 20.6 µM | 11.1% | – |
| COc1ccc(C(=O)C2CCCCC2=O)cc1 (stereo not given) | 2.34% | -0.888% | 8.28% | > 20.6 µM | 5.32% | – |
| Cc1cc(/C=N\O)c(C)n1-c1ccncc1 | 0.0567% | 23.9% | -5.06% | > 20.6 µM | 1.93% | – |
| C=CCn1c(=N)c(C(=O)OCC)cc2c(=O)n3cccc(C)c3nc21 | 15.5% | -23.4% | 28.1% | > 20.6 µM | – | 10 µM (active) |
| CCN(CC)CCNc1nc2c(c(=O)[nH]c(=O)n2C)n1CCOc1ccccc1 | -3.03% | -7.16% | 8.2% | > 20.6 µM | 0.547% | – |
| CN1C(=O)c2ccc(N(C)C)cc2C1=O | 1.85% | -12.3% | 1.02% | > 20.6 µM | 14.5% | – |
| CCCOc1ccc(Cn2c(O)cc(=O)[nH]c2=O)cc1 | -5.5% | 7.39% | -0.906% | > 20.6 µM | 16.1% | – |
| COC(=O)c1ccc(C(=O)OC)c(NC(=O)c2cc3ccccc3o2)c1 | -4.57% | 3.55% | 8.58% | > 20.6 µM | -0.252% | – |
| CC(C)(C)NCc1cc2ccccc2[nH]c1=O | -4.82% | -24.2% | 3.71% | > 20.6 µM | -14.6% | – |
| COc1cc(-c2cc(C(F)(F)F)n3ncc(C(=O)O)c3n2)cc(OC)c1OC | 3.69% | 3.34% | 1.42% | > 20.6 µM | 13.9% | – |
| CCc1nc(NCC2CCCO2)c(C#N)c2c1COC(C)(C)C2 (stereo not given) | -25.1% | -16.2% | -2.2% | > 20.6 µM | -11.3% | – |
| CC(C)COC(=O)CCNc1n[nH]c(=O)[nH]c1=O | 12.9% | 4.96% | 1.49% | > 20.6 µM | -10.2% | – |
| CCC(=O)N(Cc1cccs1)C1CCOC(C)(C)C1 (stereo not given) | -6.24% | -16.2% | -2.05% | > 20.6 µM | -1.46% | – |
| Cc1nnc(SCCC#N)n(CCC#N)c1=O | 25.1% | -2.84% | -5.67% | > 20.6 µM | 15.5% | – |
| CC1(C)CC(=O)C(C=Nc2ccc(Cl)cn2)=C(O)C1 | -10.2% | 17.4% | 21.1% | > 20.6 µM | -14.7% | – |
| Cn1c(NCCCO)nc2c1c(=O)n(Cc1ccccc1F)c(=O)n2C | -2.43% | 8.23% | -2.21% | > 20.6 µM | -5.37% | – |
| Oc1ccccc1CNn1cnnc1 | -0.712% | 15.6% | 4.83% | > 20.6 µM | 7.68% | – |
| Cc1cc(C)nc(NC2=NCC(=O)N2c2ccc(Cl)cc2)n1 | 0.0978% | -13.8% | 5.94% | > 20.6 µM | 16.5% | – |
| CCOc1ccc(NC(=O)c2nn(C)cc2Br)cc1 | 1.01% | 4.54% | 3.62% | > 20.6 µM | 5.55% | – |

| SMILES | activity change, negative = inhibition [1] | activity change, negative = inhibition [2] | activity, negative = inhibition [3] | Potency [4] | activation [5] | Potency [5] |
| --- | --- | --- | --- | --- | --- | --- |
| Cc1nn(CCO)c2c1C(=O)CCC2 | 3.9% | -9.31% | 5.4% | > 20.6 µM | 12.2% | – |
| CCOC(=O)C(C(=O)OCC)N(C#N)c1nc(SC)nc(N(C)C)n1 | -8.06% | -23.5% | -8.92% | > 20.6 µM | -11.1% | – |
| COc1cc(C2C3C(=O)N(c4ccc(F)cc4)C(=O)C3ON2c2ccccc2)ccc1O (stereo not given) | -17.6% | 0.386% | -1.27% | > 20.6 µM | -4.56% | – |
| Cc1cccc(-n2ncc3c(NCc4ccco4)ncnc32)c1 | -15.1% | -12.4% | -20.3% | > 20.6 µM | 8.46% | – |
| COC(=O)C1=C(N)Oc2cc(C)oc(=O)c2C1c1ccncc1 (stereo not given) | -9.84% | 4.62% | 0.284% | > 20.6 µM | 12.2% | – |
| CN1c2ccccc2-c2nc3ccccc3n2C1c1ccco1 (stereo not given) | 5.2% | -6.44% | -0.11% | > 20.6 µM | -8.71% | – |
| CCCC(CCC(=O)Nc1ccc(C(=O)OCC)cc1)C(=O)O (stereo not given) | 4.36% | 0.831% | 3.58% | > 20.6 µM | 10% | – |
| C=CCc1cccc(/C=N/c2ncn[nH]2)c1O | -5.91% | -19.8% | 5.03% | > 20.6 µM | 26.2% | – |
| N#CC12CCCCC1CC1CCCCC1(C#N)N2Cc1cccnc1 (stereo not given) | 11.8% | -6.79% | 4.8% | > 20.6 µM | 9.28% | – |
| CCn1c(-c2ccco2)n[nH]c1=S | 14% | 4.37% | 4.5% | > 20.6 µM | 13.1% | – |
| O=C1CSC(=Nc2ccc(O)cc2)N1c1ccc(O)cc1 | 24.5% | -9.67% | 13.7% | > 20.6 µM | -9.31% | – |
| CC1(C)Cc2nc(NCCN3CCOCC3)c(C#N)cc2CO1 | 7.57% | 7.63% | 11% | > 20.6 µM | 3.3% | – |
| N#Cc1c(NC(=O)CCC(=O)O)sc2c1CCCC2 | -1.32% | -1.33% | -10% | > 20.6 µM | -23.4% | – |
| Cc1ccc(-c2n[nH]c(=O)c3ccccc23)cc1S(=O)(=O)NCCN1CCOCC1 | 1.31% | -9.43% | 1.81% | > 20.6 µM | -17.3% | – |
| Cn1c(=O)c2c(nc(Oc3ccc4c(c3)OCO4)n2Cc2ccc(F)cc2)n(C)c1=O | 28.8% | 2.74% | 6.83% | > 20.6 µM | -23.2% | – |
| Cn1ccnc1SCCC#N | -0.27% | -6.48% | 5.85% | > 20.6 µM | 14% | – |
| COC(=O)[C@H]1CCCN1C(=O)Nc1cccc(Oc2c(F)c(F)c(F)c(F)c2F)c1 | -14.6% | -9.08% | -7.79% | > 20.6 µM | -9.38% | – |
| COc1cccc(Cn2c(Oc3ccccc3)nc3c2c(=O)n(C)c(=O)n3C)c1 | -23.1% | -10.8% | -11.1% | > 20.6 µM | -17.4% | – |
| CCOc1ccc(/C(O)=C2/C(=O)C(=O)N(CCN(CC)CC)C2c2ccco2)cc1 (stereo not given) | -1.27% | -3.29% | 6.33% | > 20.6 µM | -14.8% | – |
| COc1ccc(C(=O)Cn2c(Br)nc3c2c(=O)n(C)c(=O)n3C)cc1OC | 7.09% | 25.7% | 0.59% | > 20.6 µM | 8.03% | – |
| CCSC(SCC)[C@H](O)[C@@H](O)[C@H](O)[C@H](O)CO | -0.356% | 8.22% | 10.1% | > 20.6 µM | 9.48% | – |
| Cc1nn(C)cc1C1C2=C(CC(C)(C)CC2=O)OC2=C1C(=O)CC(C)(C)C2 | 3.4% | -23.9% | 4.21% | > 20.6 µM | 1.79% | – |
| COc1ccc(C(=O)OC(C)CN2CCN(C)CC2)cc1OC (stereo not given) | 4.78% | -6.37% | 11.6% | > 20.6 µM | 7.74% | – |
